In all, about 69,000 compounds went through this assay and about 950 (1.4%) showed an effect of 50% or more. The sample as a whole holds a higher share of strong results than the screen did.
What follows are compounds tested on Mycobacterium tuberculosis (assay: Cornell M. t heat shock assay; note: in the data most compounds retested in dose-response had high values).
Assay type: functional, organism-based
Parameters: dose or concentration left out as unconfirmed

Row | SMILES | Percent Effect [%]
1 | CCOc1ccccc1C(N)CC(C)C (stereo not given) | 6.467
2 | O=C(O)C(F)(F)F.O=C(O)C(F)(F)F.c1cncc(N2CCCn3nnc(CN4CCCCC4)c3C2)c1 | 0.6199
3 | Cn1ccnc1C(NCc1ccccc1)c1ccc(F)cc1 (stereo not given) | 113.8
4 | CN(C)CCN1C(=O)CCC12CCCN(C(=O)N(C)C)CC2.O=C(O)C(F)(F)F (stereo not given) | -13.38
5 | Cc1ccccc1CN1C[C@@H]2COC[C@]2(CNC(=O)C2CCC2)C1.O=C(O)C(F)(F)F | 17.62
6 | Cc1cc(C)n(CC2CCCN2CC(=O)Nc2nncs2)n1 (stereo not given) | -43.1
7 | O=C(O)C(F)(F)F.c1cnc(NC2COC3(CCN(Cc4cc[nH]n4)CC3)C2)nc1 (stereo not given) | -22.6
8 | CC(C)c1cc(NCC(O)CO)n2nccc2n1 (stereo not given) | 7.568
9 | NC(=O)N1CCC2(CCN(C(=O)c3cccnc3)CC2)C1.O=C(O)C(F)(F)F | -5.676
10 | CC(C)N(C)Cc1cnc2n1CCN(C(=O)NC1CCCC1)C2.O=C(O)C(F)(F)F | 7.687
11 | OCCNc1cc(N2CCC(n3cc(C4CCCC4)nn3)CC2)ncn1 | 8.872
12 | CN(C)[C@@H]1CN(C(=O)Cc2ccccc2)[C@@H]2CCCO[C@H]12.O=C(O)C(F)(F)F | -12.48
13 | CN(C)CC(=O)N1CCc2sc(C(=O)N3CCOCC3)cc21 | 54.7
14 | Cc1csc2ncc(-c3ccnc(N4CCCC[C@@H]4CO)n3)c(=O)n12 | 73.7
15 | CCNc1ncc(C(=O)N2CCOC(CCCC(C)C)C2)cn1 (stereo not given) | 101.8
16 | Cc1cc(NCCSc2nccn2C)n2nc(C)c(C)c2n1 | 72.35
17 | O=C(O)C(F)(F)F.O=C(c1ccco1)N1CCCC2(CCN(c3nncs3)C2)C1 (stereo not given) | 42.37
18 | CSCC(=O)Nc1ncn(Cc2cccc(Br)c2)n1 | -31.04
19 | CCCc1cc(=O)[nH]c(-c2ccccc2CN(C)CCC(C)C)n1 | -7.876
20 | COCC1c2nnn(CC3CC3)c2CCN1C(=O)c1ccnnc1 (stereo not given) | -6.272
21 | CCOCCNc1nc(C2CCCC2)nc2c1cnn2C | 10.38
22 | CCn1nc(CC(C)C)cc1C(=O)NCCn1cccc1 | 49.17
23 | Cc1c[nH]c(CN2CCC3(CCCN(Cc4ccc(F)c(F)c4)C3)C2)n1 (stereo not given) | 58.72
24 | O=C(O)C(F)(F)F.O=C(O)C(F)(F)F.c1cncc(OCC2CN(Cc3ccsc3)Cc3nccn3C2)c1 (stereo not given) | -18.26
25 | COc1cccc(-c2cc(NCc3nccn3C)n(C)n2)c1 | 1.129
26 | Cc1cc(C)cc(CN2CCC3(CC2)CC(Nc2ncccn2)CO3)c1.O=C(O)C(F)(F)F (stereo not given) | -30.68
27 | CC(C)NC(=O)CN1CCC(c2cccc(F)c2)C1 (stereo not given) | -24.09
28 | Cc1cccc(CN2C[C@@H]3COC[C@]3(COCC(=O)N(C)C)C2)n1.O=C(O)C(F)(F)F.O=C(O)C(F)(F)F | -9.127
29 | CNCC(=O)N1CCCC(c2nccnc2Oc2cccc(F)c2)C1.Cl (stereo not given) | -3.012
30 | CCN1CCC(c2nc3ccc(NC4CCC4)cn3n2)CC1.O=C(O)C(F)(F)F | 28.46

From ChEMBL document CHEMBL3988442, “University of Dundee, Small-Polar-MMV Screening Library” (2021)
